# High-throughput results (PubChem)
# Calb FLC: affects C. albicans growth with fluconazole. C. albicans CaCi-2 (fluconazole-resistant clinical isolate) + fluconazole, Alamar Blue growth, 48 h. growth inhibition, % (concentration not given with the values). 300,000 compounds, 0.57% hits;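 active means growth inhibition above about 58% in most replicates, limit read from the data, passing the limit was not always enough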;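 further: all wells also contain fluconazole at 8 µg/ml as a sub-toxic cotreatment; 0% = median of DMSO wells and 100% = median of geldanamycin control wells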
# tim10-1 inh: growth inhibitors of tim10-1 mutant yeast; S. cerevisiae tim10-1 ts strain growth, BacTiter-Glo, 24 h; inhibition, % at 20 µM; 330,000 compounds, 2.2% hits; AID 463190;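 active means inhibition of at least 40%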;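 further: mutant grown at 25 °C; 0% = DMSO wells with yeast and 100% = wells holding no yeast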
# SKKanGAS inh: inhibitors of SKKanGAS S. pyogenes growth in kanamycin (SK-promoter or general growth effect); BacTiter-Glo, 6 h; AID 1662; 300,000 compounds, 1.3% hits; inhibition, % at 7.5 µM;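 active means mean replicate score, as percent of positive control median, at least 50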;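 further: strain carries kanamycin resistance gene driven by streptokinase promoter and grows in 40 µg/ml kanamycin; loss of luminescence reflects streptokinase promoter inhibition or plain growth inhibition; 0% = median of DMSO wells and 100% = positive control at its reference dose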
# TIM10 inh: inhibits growth of TIM10 yeast strain | S. cerevisiae TIM10 strain growth, BacTiter-Glo luminescence, 24 h | 330,000 compounds, 1.4% hits | AID 463195 | inhibition, % at 10 µM;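 active means inhibition of 40% or more at the single tested concentration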;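 further: wild-type TIM10 isogenic control strain grown at permissive 25 °C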
# PfHsp90 set2: reduces growth (ATP signal) of yeast expressing P. falciparum Hsp90. 310,000 compounds, 0.32% hits. inhibition, % at 9.4 µM. AID 504621. S. cerevisiae expressing PfHsp90, BacTiter-Glo ATP, 48 h; yeast lacking PDR1 and PDR3 efflux regulators;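 active means every replicate shows inhibition above about 80%, whatever the replicate mean, limit read from the data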;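 further: 0% = DMSO neutral controls and 100% = 20 µM radicicol positive controls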
# tim23-1 inh: tim23-1 yeast growth inhibition | S. cerevisiae tim23-1 growth, BacTiter-Glo luminescence, 24 h | inhibition, % at 20 µM | 330,000 compounds, 1.3% hits;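 active means growth inhibition of the mutant yeast at or above 50%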;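 further: temperature-sensitive mutant grown at 25 °C; plate controls were DMSO-treated mutant yeast for no effect and medium wells lacking yeast for full effect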
# tim10-1 conf: tim10-1 yeast growth inhibition, confirmed | shares compounds with tim10-1 inh | inhibition, % at 20 µM | 7,400 compounds, 56% hits | S. cerevisiae tim10-1 ts strain growth, BacTiter-Glo, 24 h;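 active means inhibition of yeast growth at or above a set limit in either of two repeat tests at 20 µM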;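 further: tim10-1 mutant grown at permissive 25 °C to find synthetic lethal compounds; 0% = DMSO yeast wells and 100% = medium wells without yeast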
# * marks the source's active call; other numbers are inactive results; ? = inconclusive; . = not tested or not shown. Compounds with a hit are over-represented: about 4.7% of the library has one in this group of screens.
SMILES,Calb FLC,tim10-1 inh,SKKanGAS inh,TIM10 inh,PfHsp90 set2,tim23-1 inh,tim10-1 conf
COc1cccc(C2C(C#N)=C(N)N(N(C)C)C3=C2C(=O)CC(C)(C)C3)c1OC (stereo not given),1.1,13.5,1.1,2.2,-70.0,6.7,.
COc1ccc(-c2csc(N3CCN(S(=O)(=O)c4ccc5c(c4)NC(=O)CO5)CC3)n2)cc1,6.5,34.0,7.7,-47.8,-29.8,-9.6,.
COc1ccccc1NC(=O)CSC1CC(=O)N(c2ccc3c(c2)OCO3)C1=O (stereo not given),8.2,47.1*,-7.0,19.8,3.3,30.9,44.6*
CC1=CC(=O)C(C(C)C)=C/C1=N/OS(=O)(=O)c1ccccc1,?,-140.0,10.6,25.1,110.1*,48.5,.
CCOC(=O)c1ccc2nc(NC(=O)c3ccco3)sc2c1,19.3,41.4*,37.3,39.9,9.9,40.9,26.1
Cc1ccc(NC(=O)Nc2cccc([N+](=O)[O-])c2)cc1F,-27.5,20.6,6.0,15.0,-9.6,0.9,.
O=S(=O)(Nc1nc2c(s1)CCCC2)c1ccc2ccccc2c1,15.5,10.7,10.9,18.1,-10.2,20.1,.
Cc1cc(=O)[nH]c(NN=Cc2cc(Br)ccc2O)n1,.,.,.,.,-4.8,.,.
Cc1cccc(NC(=S)NCC23C=CC(O2)C2C(=O)N(c4ccc(Cl)cc4)C(=O)C23)c1 (stereo not given),-8.0,30.9,6.1,30.6,106.7*,25.9,.
COc1ccc(NC(=O)C(=O)NNC(=O)C(C)Oc2ccc(Cl)cc2Cl)cc1 (stereo not given),21.4,-28.5,71.2*,-30.6,-8.0,-19.0,.
NNC(=O)Nc1cccc(C(F)(F)F)c1,13.1,12.9,3.2,7.9,.,21.8,.
O=C(/C=C/c1ccccc1F)c1cccc([N+](=O)[O-])c1,2.9,51.4*,8.7,27.3,-20.1,38.6,47.9*
CCc1nn(CCCC(=O)N2CCN(c3cccc(C)c3C)CC2)c(=O)c2cc3occc3n12,5.6,54.0*,16.0,27.4,-3.3,38.3,20.6
O=[N+]([O-])c1ccc(Cn2cc(-c3cccc(C(F)(F)F)c3)nn2)cc1,14.5,46.6*,1.5,19.6,-8.9,49.1,32.4*
Cc1cc2c(cc1S(=O)(=O)N1CCN(c3cccc(C)c3C)CC1)OCCN2C,2.7,21.5,10.1,-2.1,-7.4,20.0,.
CCOc1cc(/C=C2/C(=O)N(c3ccccc3)N=C2C)ccc1OC(=O)c1ccco1,1.3,40.4*,7.7,25.3,12.1,13.7,26.4
O=C1C=C(c2cccc(Cl)c2)C[C@@H](c2ccc3c(c2)OCO3)C1,.,-11.3,.,-0.7,-53.6,26.3,.
COC(=O)c1ccc(CSCc2ccc(C#N)cc2)cc1,-7.5,11.7,8.5,2.5,.,5.3,.
CCCCc1ccc(NC(=O)CSc2nc(=O)n(CCCN3CCOCC3)c3c2CCC3)cc1,18.8,9.5,-6.3,-0.8,16.5,4.7,.
COc1ccc(-n2c(CCC(=O)O)ccc2-c2ccc(F)cc2)c(OC)c1,2.2,3.7,-2.3,18.7,10.0,18.5,.
COc1ccc(-c2cc(C(=O)OCc3ccccn3)c3ccccc3n2)cc1,6.4,42.1*,11.9,21.7,-6.9,30.6,13.9
CCCOc1ccc(/C=N/Nc2ccccc2[N+](=O)[O-])c(O)c1,4.3,13.0,40.8,-5.1,-27.4,3.4,.
CCNC(=O)COc1ccc(/C=C2\COc3ccccc3C2=O)cc1OC,1.4,46.0*,-9.9,35.8,5.9,39.3,29.0
O=C1C2C3C=CC(C3)C2C(=O)N1CNc1ccccc1 (stereo not given),0.4,3.4,-3.9,-2.8,39.2,9.6,.
CC(CNC(=O)COc1ccccc1)OC(=O)Nc1ccc(Cl)c(Cl)c1 (stereo not given),7.4,49.6*,-1.6,33.4,4.7,41.1,42.8*
Cc1cccc(C(=O)CC(=O)c2cc(Cl)ccc2O)c1,97.6*,47.3*,94.1*,29.1,18.7,41.5,63.0*
N/C(=N\OC(=O)CSc1ccccc1)c1cccc([N+](=O)[O-])c1,-17.8,42.1*,-3.7,24.1,-3.0,30.5,40.3*
COc1ccc(NC(=O)Cc2ccc(C)c(C)c2)cc1S(=O)(=O)N1CCCCC1,.,-36.6,.,-14.2,17.3,-27.7,.
